# Rows were chosen to be rich in hits. Some 1.3% of all compounds tested hit in one or more screens of this group.
# TRPML1 inh: blocks the human TRPML1 channel | TRPML1-inducible cells, Ca2+ dye fluorescence, FDSS; active compounds read low; inhibition of EC80 agonist-evoked calcium signal | activity change, negative = inhibition, % (concentration not given with the values) | 0.02% of 390,000 active | AID 624415; in the data active means activity change below about -50%; inconclusive means between about -30% and that limit;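 further: stimulus is agonist 54-4 at its EC80 concentration; on the % scale 0 is the no-effect control and ±100 the full control effect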
# Target sequence (Q9GZU1 whole entry, looked up): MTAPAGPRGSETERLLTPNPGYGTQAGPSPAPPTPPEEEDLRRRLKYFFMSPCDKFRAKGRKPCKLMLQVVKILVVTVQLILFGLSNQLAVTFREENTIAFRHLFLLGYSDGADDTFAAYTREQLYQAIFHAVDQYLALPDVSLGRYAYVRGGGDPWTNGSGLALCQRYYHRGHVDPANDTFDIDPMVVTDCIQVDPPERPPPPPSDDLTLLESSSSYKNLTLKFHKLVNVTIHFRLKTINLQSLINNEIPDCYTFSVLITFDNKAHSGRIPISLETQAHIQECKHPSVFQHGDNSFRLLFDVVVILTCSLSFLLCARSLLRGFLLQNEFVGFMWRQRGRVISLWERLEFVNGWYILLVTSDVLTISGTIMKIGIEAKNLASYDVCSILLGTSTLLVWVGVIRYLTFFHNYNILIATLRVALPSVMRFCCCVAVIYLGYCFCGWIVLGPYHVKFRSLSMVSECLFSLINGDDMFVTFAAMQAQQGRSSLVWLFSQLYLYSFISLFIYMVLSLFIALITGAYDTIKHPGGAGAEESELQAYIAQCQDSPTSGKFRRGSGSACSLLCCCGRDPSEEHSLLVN
#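 Calcium fluorescence in TRPML1-DL cells induced overnight with Tet: a 110 s read after compound pin addition, then a 110 s antagonist read after challenge with 54-4 at 4 uM final (EC80).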
# TRPML1 agonist: agonists of human TRPML1 channel; Q9GZU1; 0.12% of 410,000 active; TRPML1-expressing cells, Ca2+ dye fluorescence, FDSS; activation, % (no concentration beside the values); AID 624414; in the data active means activation above about 50%; inconclusive means mostly about 30% to 49%; further: 0% is about no effect
#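 Cells: TRPML1-DL, 1X Tet inducer, ~16 h at 37 degrees C/5% CO2. Dye: ABD Ca8 no-wash + quencher, 45-90 min RT. Read: 10 s baseline, compound add, 110 s agonist phase; 54-4 EC80 (4uM final), 110 s antagonist phase.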
# hERG WT inh: inhibitors of human wildtype KCNH2 potassium channel; U2OS, BacMam KCNH2, thallium flux FluxOr; active compounds read low; Q12809; activity change, % at 1.84 µM; 0.37% of 340,000 active;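 active means maximum activity change below -70%; inconclusive means maximum activity change between -70% and -50%; inactive means maximum activity change above -50%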; further: on the % scale 0 is the no-effect control and ±100 the full control effect
#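 U2OS cells transduced with wild-type KCNH2 virus are loaded with FluxOr dye for 45 min, and thallium flux is measured in kinetic reads before and after stimulation buffer. Rate constants are normalized to DMSO controls.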
# KCNH2 3.1 inh: KCNH2 3.1 (human) potassium channel inhibition | 0.95% of 340,000 active | U2OS KCNH2 3.1, thallium flux FluxOr; active compounds read low | AID 720553 | activity change, % (tested at about 1.8 µM);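 active means maximum activity change below -70%; inconclusive means maximum activity change from -70% to -50%; inactive means maximum activity change above -50%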;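 further: thallium influx rate constant from kinetic fluorescence after stimulation buffer; on the % scale 0 is the no-effect control and ±100 the full control effect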
#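 U2OS cells transduced with KCNH2 3.1 mutant virus (1.77 x 10^8 /mL, 4 h), plated overnight at 37 C, loaded 45 min with FluxOr dye plus Red40 quencher. Thallium flux rate constant from kinetic reads after stimulation buffer, normalised to controls.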
# TRPV1 PAM: human TRPV1 potentiation; Q8NER1; TRPV1-expressing cells, Fluo-8 calcium influx, capsaicin EC20 potentiation; potentiation, % at 8.33 µM; 0.02% of 320,000 active; in the data active means potentiation above about 80%; inconclusive means between about 30% and that limit; further: 0% is about no effect
#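 TRPV1-expressing cells were cultured overnight at 35.5C and loaded with Fluo-8 calcium dye for 40 to 90 min at room temperature. After a 10 s baseline, compound was added and calcium influx was read kinetically for 3 min (ex 480/em 520 nm).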
# TRPV1 agonist: human TRPV1 agonism; Q8NER1; TRPV1-expressing cells, Fluo-8 calcium influx, agonist mode; activation, % at 8.33 µM; 0.19% of 320,000 active; in the data active means activation above about 80%; inconclusive means between about 30% and that limit; further: 0% is about no effect
#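 Cells expressing TRPV1 were dye-loaded with Fluo-8 and read kinetically: 10 s baseline, 3 min after compound (agonist portion), then 2 min after EC20 capsaicin (allosteric enhancer portion). Calcium-bound dye fluorescence at 480/520 nm.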
# * marks the source's active call; other numbers are inactive results; ? = inconclusive; . = not tested or not shown; ! = repeats disagree.
SMILES,TRPML1 inh,TRPML1 agonist,hERG WT inh,KCNH2 3.1 inh,TRPV1 PAM,TRPV1 agonist
CC(/C=N/NC(=O)c1ccc(CN2c3cccc4cccc(c34)S2(=O)=O)cc1)c1ccccc1 (configuration not stated),37.3,1.2,0.7,-84.1*,10.6,7.8
Cc1cccc(S(=O)(=O)Nc2cc(Cl)ccc2N2CCOCC2)c1,-16.2,72.0*,1.8,-3.4,.,.
O=C(NCCN1CCOCC1)c1cc(-c2ccccc2)on1,36.5,0.7,-2.1,5.9,-3.5,2.7
COc1ccc(CCNC(=S)NCc2ccc(Cl)c(Cl)c2)cc1OC,17.1,1.1,2.8,2.6,-1.3,81.4*
CCOc1ccc(OCC(O)CN2CCc3ccccc3C2)cc1 (configuration not stated),7.7,0.0,31.5,?,0.6,-1.8
CCOc1ccc(S(=O)(=O)N(CC(=O)Nc2ccc3c(c2)OCO3)c2ccccc2)cc1,-2.6,1.0,.,.,.,.
Cc1ccc(NC(=O)c2ccc(S(=O)(=O)N3CCCC3)cc2)nc1,-0.2,-0.5,-17.7,-5.8,5.2,86.4*
Brc1ccc2ncnc(Nc3ccc(N4CCOCC4)cc3)c2c1,35.8,0.2,1.5,-104.5*,9.4,0.9
CCCNC(=O)c1ccc(N2CCC3(CC2)CC(c2ccccc2)=NO3)c(NC(=O)c2cccc(OC)c2)c1,-13.1,1.7,-91.5*,-96.5*,-6.1,2.2
c1ccc(Cn2c(CNc3nc4ccccc4n3CCN3CCOCC3)nc3ccccc32)cc1,0.7,2.0,9.6,-85.2*,-7.7,?
Cc1ccc2nc(NC(=O)CS(=O)(=O)Cc3ccccc3)sc2c1,-10.9,0.9,-3.1,12.5,-0.1,84.6*
Cc1ccc(S(=O)(=O)N(C)c2ccc(C)c([N+](=O)[O-])c2)cc1,29.4,1.8,-3.2,-4.8,80.1*,-5.5
CCn1cc(C(=O)Nc2ccc(F)c(F)c2)cn1,-20.7,-0.1,-4.5,-87.8*,-13.5,25.2
O=C(C[n+]1ccccc1Br)c1ccc(-c2ccccc2)cc1,.,-0.7,.,.,.,.
CN(C)c1ccc(/C=C/c2ncnc3ccccc23)cc1,.,82.2*,.,.,.,.
CC(C)NS(=O)(=O)c1ccc2[nH]c3nc(SCC(=O)Nc4ccc(F)c(F)c4)nnc3c2c1,.,0.5,.,.,.,.
CC1CC(C)CN(S(=O)(=O)c2ccc3c(c2)oc(=O)n3CC(=O)NCc2cccnc2)C1 (configuration not stated),8.5,0.0,-157.0*,-1.9,-0.6,4.3
O=c1cc(-c2ccccc2)oc2cc(O)ccc12,4.5,1.6,-5.2,1.8,.,.
Cc1nn(C(=O)N2CCOCC2)c(C)c1CN1C(=O)c2ccccc2C1=O,4.2,-0.8,-0.5,4.9,.,.
CC(=O)N(C)c1ccc(OCC(O)Cn2c(C)nc3ccccc32)cc1 (configuration not stated),-10.5,-0.8,2.9,-2.9,1.4,-1.9
COc1[nH]c(/N=C/c2ccco2)c(C#N)c1C#N,.,4.9,.,.,.,.
Cc1ccc(C(OCC(O)CNCc2ccc(F)cc2)c2ccccc2)cc1 (configuration not stated),-9.3,3.2,-78.7*,-106.3*,7.4,3.9
Cc1ccc(NC(=O)CCC(C(=O)O)N2C(=O)c3ccccc3C2=O)cc1 (configuration not stated),76.7,0.0,-187.2*,-140.7*,4.0,-2.6
Cc1cc(C)cc(N2Cc3ccccc3C2)c1,0.8,-0.2,-2.9,-2.2,-11.7,7.9
O=C(Nc1ccc2c3c(cccc13)CC2)c1ccc(Br)o1,16.3,-1.0,-17.8,-42.3,-6.9,84.9*
SMILES,TRPML1 inh,TRPML1 agonist,hERG WT inh,KCNH2 3.1 inh,TRPV1 PAM,TRPV1 agonist
CCOC(=O)c1nn(-c2ccccc2)c(=O)cc1SC(C)CC (configuration not stated),3.1,3.7,24.6,34.7,-10.6,?
CCOC(=O)N1CCN(C(=O)c2cnc(Nc3ccccc3OC)c3ccccc23)CC1,-7.0,0.1,1.7,-193.2*,-5.7,-1.2
C/C=C\C=C/C(=O)Nc1cccc(C2=NOC3(C2)C[C@@H](C(N)=O)N(C(=O)c2ccccc2)C3)c1 (some centres not stated),.,.,.,.,-9.1,3.6
CCc1ccc(-c2cc(-c3n[nH]c(=S)n3CC)c3ccccc3n2)cc1,.,.,.,.,0.8,15.6
COc1ccc(Cl)cc1NC(=O)CSc1nnc2[nH]c(=O)cc(C)n12,21.4,-0.1,.,.,.,.
O=C1[C@@H]2Cc3c([nH]c4ccccc34)C(c3ccccc3)N2C(=O)CN1C1CCN(Cc2ccccc2)CC1 (some centres not stated),-8.7,-0.3,-6.9,?,21.6,-2.7
Cc1cc(NC(=O)CCC(=O)N(c2ccccc2)C(C(=O)NC2CCCC2)c2cccs2)no1 (configuration not stated),-5.7,-0.7,4.3,-185.7*,-4.7,19.9
Cc1ccc(C)c(NC(=O)CCN2CC(C)CC(C)C2)c1 (configuration not stated),.,.,-1.6,-73.4*,21.3,3.6
Cc1ccc(S(=O)(=O)N2CCN(c3nc(-n4cncn4)nc4ccccc34)CC2)cc1,.,-0.6,.,.,.,.
Cc1ccc(NC(=O)C(C)N2CCc3ccccc3C2)cc1 (configuration not stated),-10.8,1.9,-4.3,-114.5*,-8.2,18.3
COc1ccc(C(CCNCc2ccc(F)cc2)c2ccc(F)cc2)cc1 (configuration not stated),34.6,3.3,?,-6.5,-23.5,?
COC(=O)c1ccc(C(=O)OC)c(NC(=O)c2ccc(-c3ccccc3)s2)c1,20.2,2.5,.,.,.,.
Cc1ccc(N(C(=O)CNC(=O)c2ccco2)C(C(=O)NC2CCCC2)c2cccnc2)cc1C (configuration not stated),-5.4,-0.9,-188.9*,3.4,-5.5,-0.5
COc1ccc(Nc2c(-c3ccc(C)cc3)nc3cnccn23)cc1,16.9,2.7,-10.0,-85.9*,-2.9,4.4
CC(=O)Nc1ccc(N(C(=O)CNC(=O)c2ccco2)C(C(=O)NCc2ccco2)c2ccccc2F)cc1 (configuration not stated),-7.8,-0.7,1.6,-111.0*,-2.6,-1.6
COC(=O)C1=C(C)NC(=O)NC1c1c(O)ccc2ccccc12 (configuration not stated),11.9,-0.5,10.6,-2.0,5.3,-2.7
CCOc1ccccc1CNC(=O)C1CCCN(c2ncnc3c2nc2n3CCCCC2)C1 (configuration not stated),1.5,1.3,2.2,2.8,-10.3,22.5
Cc1cccc(NC(=O)c2ncn3c2C(=O)N(C)CC3)c1,.,.,3.2,-82.6*,.,.
CN1CCn2cnc(C(=O)NCc3ccccc3)c2C1=O,1.4,-0.7,-1.4,1.9,.,.
Cc1c(C(=O)NCc2cccs2)oc2ccccc12,-7.7,1.7,-1.5,-79.1*,3.2,-14.9
CCc1ccc(OCCCC(=O)Nc2nnc(C3CCCO3)s2)cc1 (configuration not stated),5.7,1.3,-248.1*,0.2,-5.0,-1.3
COc1ccc(CNC(=O)c2cnc(N3CCCC3)nc2C)cc1,-3.9,1.4,.,.,.,.
COc1ccc(CN2CC[C@H]3C=CC[C@@H](C(=O)Nc4ccccc4)[C@H]3C2=O)cc1OC,.,-0.5,.,.,.,.
Cc1ccc2cc(C(=O)O)c(C)nc2c1,8.5,1.3,4.7,-87.9*,?,2.1
COc1ccc(OC)c(/C=C/c2sc3ccccc3[n+]2C)c1,.,-1.2,.,.,.,.
